This passage reports binding signal results from article PMC9838217, “Structure of SALL4 zinc finger domain reveals link between AT-rich DNA binding and Okihiro syndrome”.

Changes are numbered by the printed parent chain.

The first experiment deals with T1, SALL4 ZFC4 R900W (HT-SELEX) (Mus musculus, UniProt Q8BX22 870-940, R900W).
T1 sequence: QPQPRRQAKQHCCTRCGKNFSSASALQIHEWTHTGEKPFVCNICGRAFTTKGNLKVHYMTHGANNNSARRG
The experiment in a line: HT-SELEX; high values mean tight binding. Conditions: protein: recombinant; vector His6-GST; dsDNA, one strand shown. The procedure, abridged:
(§1)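 In triplicate selections of up to 6 cycles, purified recombinant mouse SALL4 zinc finger cluster 4 (residues 870–940, 1 µg) was incubated 10 min at room temperature with library DNA (1.5 µg, then 200 ng) in 100 µl of 10 mM Tris–HCl pH 7.5, 50 mM NaCl, poly(dI-dC) and DTT, and complexes were captured on Ni2+ beads, washed and PCR-amplified. Sequencing was done on MiSeq with scanning for 6-mers. The binding signal is each canonical k-mer's read fraction, reported as fold change against the initial random library.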
For CCAATA, the binding signal is 1.24 ± 0.0246 fold-change vs cycle 0.
Take ATTTGG: the binding signal is 1.09 ± 0.0268 fold-change vs cycle 0.
For CAAATG, the binding signal stood at 1.17 ± 0.0524 fold-change vs cycle 0.
As for AAATGG, the binding signal was 1.16 ± 0.0862 fold-change vs cycle 0.
Same read-out and setting: the same measure for AGGATG: 1.04 ± 0.0516 fold-change vs cycle 0.
Consider AAAACT, for which the binding signal came to 1.7 ± 0.107 fold-change vs cycle 0.
Still for that read-out and setting: next, ATAGCA: 1.21 ± 0.0922 fold-change vs cycle 0; GCATAA: 1.11 ± 0.0331 fold-change vs cycle 0.
On the same count and under the same terms, the same measure for ATGGAG: 1.04 ± 0.0611 fold-change vs cycle 0; for GCTTTA: 1.09 ± 0.0574 fold-change vs cycle 0.
For AAACGA, the binding signal was found to be 1.16 ± 0.0331 fold-change vs cycle 0.
The same measure, in the same setting: the same measure for GGAAGA: 1.12 ± 0.0339 fold-change vs cycle 0.

A further experiment has as its target T2, SALL4 ZFC4 G921D (HT-SELEX) (Mus musculus, UniProt Q8BX22 870-940, G921D).
T2 sequence: T1 sequence with W31R, G52D
The experiment in a line: HT-SELEX; high values mean tight binding. The conditions noted are these: protein: recombinant; vector His6-GST; dsDNA, one strand shown. An outline of the steps: as §1
On to AGGTAA, for which the binding signal came to 1.45 ± 0.089 fold-change vs cycle 0.
On the same count and under the same terms, next, CCTATA: 1.35 ± 0.0515 fold-change vs cycle 0; AATACC: 1.3 ± 0.0234 fold-change vs cycle 0; AGTCAG: 0.958 ± 0.0631 fold-change vs cycle 0.
With GAGGAA, the binding signal was 1.03 ± 0.0774 fold-change vs cycle 0.
Same read-out and setting: next, AGCATA: 1.26 ± 0.0447 fold-change vs cycle 0.
Same read-out and setting: the same measure for CATGAA: 1.36 ± 0.0809 fold-change vs cycle 0; for AATCAG: 1.32 ± 0.103 fold-change vs cycle 0.
Same read-out and setting: the same measure for AACTAG: 1.31 ± 0.0994 fold-change vs cycle 0.
Take GAAAAC: the binding signal is 1.19 ± 0.0327 fold-change vs cycle 0.
On to AAACGA, for which the binding signal worked out at 1.16 ± 0.0214 fold-change vs cycle 0.
Same read-out and setting: next, ACTAGG: 1.01 ± 0.0534 fold-change vs cycle 0; AAGGTA: 1.42 ± 0.11 fold-change vs cycle 0; ACTTCA: 1.4 ± 0.125 fold-change vs cycle 0.
On the same count and under the same terms, next, AAGGGT: 1.01 ± 0.0322 fold-change vs cycle 0; GATCAA: 1.36 ± 0.0523 fold-change vs cycle 0; AATCCT: 1.47 ± 0.113 fold-change vs cycle 0.
Still for that read-out and setting: next, ATGTAG: 1.34 ± 0.129 fold-change vs cycle 0; AAGATG: 1.39 ± 0.12 fold-change vs cycle 0; CTCTTC: 1.238 ± 0.012 fold-change vs cycle 0.
With AACTGA, the binding signal stood at 1.35 ± 0.0948 fold-change vs cycle 0.
For the sequence AAGGAT, the binding signal came to 1.54 ± 0.145 fold-change vs cycle 0.
Still for that read-out and setting: the same measure for ACATGT: 1.4 ± 0.056 fold-change vs cycle 0.
